Results published in PubChem BioAssay AID2284168 (EPA ToxCast).
Activity calls are given as the source filed them. The calls were made as follows: active = hit-call score of the fitted dose curve at least 0.9, where 1 is the maximum; inactive = score below 0.9.

target: human Opioid Receptor delta (DOP) Agonism, OPRD1 (gene 4985) (UniProt P41143); test: ERF_FR_GPCR_hOPRD1: Eurofins (ERF) G Protein-Coupled Receptor (GPCR) Radioligand Binding LeadHunter Assay for human Opioid Receptor delta (DOP) Agonism
Experimental: ERF_FR_GPCR_hOPRD1 is a biochemical, single-readout assay that uses extracted gene-proteins in a cell-free assay. Measurements were taken 1 hour after chemical dosing in a 96-well plate. See delta (DOP) Human Opioid GPCR Binding (Agonist Radioligand) Assay, Cerep.ERF_FR_GPCR_hOPRD1 is an assay component calculated from the ERF_FR_GPCR_hOPRD1 assay. It is designed to measure radioligand binding using a type of binding reporter as detected by scintillation counting with radiometry technology.Data from the assay component ERF_FR_GPCR_hOPRD1 was analyzed at the assay endpoint, ERF_FR_GPCR_hOPRD1, in the positive analysis fitting direction relative to DMSO as the negative control and baseline of activity. Using a type of binding reporter, gain-of-signal activity can be used to understand changes in binding as they relate to gene OPRD1. To generalize the intended target to other relatable targets, this assay endpoint is annotated to the gpcr intended target family, where the subfamily is opioid.
Human cells are incubated for 60 minutes at room temprature with [3H]DADLE ligand (0.5 nM) and DPDPE as control inhibitor. Test Sample Requirements: Minimum for 1) Screen: 60 ul of 10 mM stock -OR- 1 mg (pre-weighed) for 10 uM final testing. 2) Dose Response: 90 ul of 10 mM stock -OR- 1 mg (pre-weighed) for a top concentration at 10 uM.

human Opioid Receptor delta (DOP) Agonism, OPRD1 (gene 4985), sequence (P41143 whole entry, looked up): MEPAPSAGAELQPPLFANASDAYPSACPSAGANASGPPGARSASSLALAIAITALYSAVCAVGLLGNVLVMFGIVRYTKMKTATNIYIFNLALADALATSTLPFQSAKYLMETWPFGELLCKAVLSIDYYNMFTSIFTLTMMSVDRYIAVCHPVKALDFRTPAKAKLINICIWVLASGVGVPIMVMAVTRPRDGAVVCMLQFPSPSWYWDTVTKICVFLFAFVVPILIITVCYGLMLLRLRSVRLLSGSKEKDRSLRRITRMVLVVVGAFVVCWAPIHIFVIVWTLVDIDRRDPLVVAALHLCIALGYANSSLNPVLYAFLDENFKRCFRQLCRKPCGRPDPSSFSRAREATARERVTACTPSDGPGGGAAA

Compound	AC50
O=C(/C=C/c1ccc(O)cc1)CC(=O)/C=C/c1ccc(O)cc1	1.5 µM (active)
